This note sets out measurements from PubChem BioAssay (NCI).

Compounds without any hit were thinned out: in the full panel of roughly 83,000, 20% have a hit.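 Negative percent growth values reflect cell death: -40 means 40% of the cells present at the start died, and -100 means all died.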 Unmarked numbers belong to inactive results. Activity calls are given as the source filed them. How the source made its calls: active means growth percent below 10; inactive means the rest.

Holding throughout (experiment): NCI-60 one-dose screen, 48 h (100 = growth as untreated, 0 = no growth, -100 = all killed)
Conditions in all cases: 10 µM

In assay [1] the test system is T-47D breast.
The subject of assay [2] is BT-549 breast.
Assay [3] concerns MDA-MB-435 melanoma.
The test system of assay [4] is SW-620 colon.
The subject of assay [5] is MCF7 breast.
The subject of assay [6] is HCT-116 colon.
For assay [7], the system named is HCC-2998 colon.
For assay [8], the system named is KM12 colon.
Assay [9] has as its system MDA-MB-468 breast.

As for `O=S(=O)(Nc1ncccn1)c1ccc(-n2c(-c3ccc(Br)cc3)nc(-c3ccccc3)c2-c2ccccc2)cc1`, the growth is 2.77% (active) in [1]; 8.3% (active) in [2]; 42.7% in assay [3]; 48.5% in [4]; 28.6% in assay [5]; 34.5% in assay [6]. Also, the growth in [7] was 39.7%; in assay [8], 27.7%; in [9], 24.3%.
As to `CC(=O)Nc1nc(-c2ccc(N3CCN(C)CC3)c(NS(=O)(=O)c3ccc(C(F)(F)F)cc3)c2)cs1`, the growth in assay [1] was 25.4%; in assay [2] it was -29.4% (active); in assay [3], 6.38% (active); in [4] it was -41.6% (active); in assay [5] it was 6.99% (active); in assay [6], -75.8% (active). Further, the results for the growth in assay [7], in [8] and in assay [9] were 15.4%, 2.44% (active) and -29.3% (active), respectively.
Consider `CN1CCN(Cc2ccc(C(=O)Nc3cccc(Nc4ccc5cc(O)ccc5n4)c3)cc2C(F)(F)F)CC1`, for which the growth was -11.7% (active) in assay [1]; 78.1% in [2]; -85.5% (active) in assay [3]; -83.1% (active) in [4]; -78.4% (active) in [5]; 1.51% (active) in assay [6]. Moreover, the results for the growth in assay [7], in assay [8] and in [9] were -97.3% (active), -48% (active) and -89.4% (active), respectively.
As to `Cn1cc(-c2cc(N)n3nc(-c4c[nH]c5ccc(Br)cc45)cc3n2)c2cccnc21`, the growth in [1] was -75.7% (active); in assay [2] it was -83.7% (active); in assay [3] it was -77.7% (active); in assay [4] it was -78.6% (active); in [5] it was -78.5% (active); in assay [6], -87.9% (active). For the same compound, the growth is -97.8% (active) in assay [7], -78.3% (active) in assay [8] and -92.1% (active) in [9].
Consider `Cc1noc2c(Cc3ccccc3)nn(CC(=O)N/N=C/c3ccc(Cl)cc3)c(=O)c12`, for which the growth is 9.05% (active) in assay [1]; 89.4% in assay [2]; 75.8% in assay [3]; 51.7% in assay [4]; 51.9% in assay [5]; 26.4% in [6]. Besides, the results for the growth in assay [7], in assay [8] and in assay [9] were 79.7%, 72.6% and 81%, respectively.
With `CC(=O)NS(=O)(=O)c1ccc(NC(=O)CSC2=NC(c3ccccc3)C(C(C)=O)=C(C)N2)cc1` (configuration not stated), the growth in assay [1] is 99.7%; in assay [2], 116%; in assay [3] it was 104%; in [4] it was 106%; in assay [5], 95.2%; in assay [6] it was 102%. In addition, the growth in assay [7] is 108%; in assay [8], 104%; in assay [9], 110%.
Turning to `C=C(c1ccc(OC)c(N)c1)c1cc(C)nc2ccccc12`, the growth in assay [1] is 62.6%; in assay [2], 64.8%; in assay [3], -48.9% (active); in assay [4], 18.4%; in assay [5], 9.03% (active); in assay [6], 8.49% (active). Further, the growth was 11.4% in assay [7], 10.5% in [8] and -16.3% (active) in assay [9].
Regarding `COc1ccc(C(=O)NC(=S)N2CCN(c3ncnc4c3cnn4-c3ccccc3)CC2)cc1`, the growth in assay [1] is 70.3%; in [2] it was 88.2%; in assay [3], 84.8%; in assay [4] it was 80.5%; in [5], 54.3%; in assay [6], 66.6%. The growth in assay [7] is 87%; in assay [8], 84.4%; in [9], 61.2%.
Regarding `O=C1Nc2ccc(Cl)cc2/C1=C/c1cccc(OCc2ccccn2)c1`, the growth in assay [1] was -2.11% (active); in assay [2], -7.83% (active); in [3], -39.2% (active); in assay [4], -38% (active); in assay [5], -0.24% (active); in assay [6], -98.3% (active). Further, the growth in assay [7] was -73.2% (active); in [8] it was -32.3% (active); in [9], -30% (active).
With `CC(=C(c1ccc(OCCN2CCCCC2)cc1)c1ccc(OCCN2CCCCC2)cc1)c1ccccc1`, the growth in assay [1] was -20.3% (active); in assay [2], 110%; in [3], -66% (active); in assay [4], 12.3%; in [5], -48.3% (active); in assay [6], 14.3%. Besides, the growth was 15.7% in assay [7], 24.4% in assay [8] and 37.4% in assay [9].
As for `CC(=O)Nc1ccc(-c2cn(-c3cccc(C(=O)Nc4ccc(F)c(C(F)(F)F)c4)c3)nn2)cn1`, the growth is 88.2% in [1]; 103% in assay [2]; 59.7% in assay [3]; -8.11% (active) in assay [4]; 4.2% (active) in assay [5]; 14.7% in assay [6]. The growth in [7] is 62%; in assay [8] it was 28.4%; in assay [9], 42.8%.
For the compound `CC(C)c1ccc(C(=O)Nc2sc3c(c2C(N)=O)CCC(=O)C3=O)cc1`, the growth in [1] is 80.3%; in [2], 107%; in [3] it was 91.4%; in assay [4], 105%; in [5], 79.3%; in assay [6] it was 91.9%. For the same compound, the results for the growth in [7], in [8] and in assay [9] were 119%, 98.6% and 94.8%, respectively.
As for `COc1cc2c3c(n(CCCn4ccnc4)c(=O)c2cc1OC)-c1nc2c(cc1C3=O)OCO2`, the growth in [1] is 21.8%; in [2], 29.6%; in assay [3], 52.2%; in assay [4], 37%; in assay [5], 7.42% (active); in assay [6], 30.4%. For the same compound, the growth is 72.2% in [7], 59.6% in assay [8] and -29.8% (active) in [9].
Take `N#Cc1c(NC(=O)c2cccc(C(F)(F)F)c2)sc2c1CCC(O)=C2`: the growth is 16.5% in assay [1]; 44.6% in assay [2]; 9.7% (active) in [3]; 35.4% in assay [4]; 27.9% in assay [5]; 40.4% in assay [6]. Further, the figures for the growth in assay [7], in [8] and in assay [9] were 36.3%, 23.1% and -18.6% (active), respectively.
In the case of `COc1ccc(N(C)c2cc(C#N)nc3ccccc23)cc1N`, the growth in assay [1] is 20.8%; in assay [2], 94.1%; in assay [3], -22.4% (active); in assay [4], 19%; in assay [5], 9.87% (active); in assay [6] it was 6.17% (active). Also, the growth in assay [7] was 7.99% (active); in [8], 9.27% (active); in assay [9], 3.98% (active).
With `COc1cc(/C=C/C(=O)c2ccc(C(F)(F)F)cc2)ccc1Oc1nc(Nc2ccc(F)cc2)nc(N(C)C)n1`, the growth in [1] was 44.6%; in assay [2], 90.9%; in [3], 80.1%; in [4], 50.2%; in [5], 30.8%; in [6], 7.06% (active). In addition, the results for the growth in [7], in assay [8] and in assay [9] were 97.9%, 87.8% and 66.4%, respectively.
As to `O=C(N/N=C/c1ccc(B(O)O)o1)c1[nH]c2ccc(Br)cc2c1-c1ccccc1`, the growth is 36.4% in assay [1]; 41% in assay [2]; -53.2% (active) in assay [3]; 26.2% in assay [4]; 13.8% in [5]; 7.23% (active) in assay [6]. Besides, the figures for the growth in [7], in assay [8] and in assay [9] were 8.58% (active), 15.4% and -3.94% (active), respectively.
As to `COc1ccc(/C=N/N=C(\C)c2ccc3c(c2)Nc2ccccc2S3)cc1O`, the growth is 21.5% in assay [1]; 40.1% in assay [2]; 34.7% in assay [3]; 68.5% in [4]; 11.9% in [5]; 38.7% in assay [6]. In addition, the results for the growth in assay [7], in assay [8] and in [9] were 51.2%, 39.2% and 0.0526% (active), respectively.
As for `CC1(C)[C@@H](NCO)CC[C@]2(C)[C@H]3C(=O)C=C4[C@@H]5C[C@](C)(CO)CC[C@]5(C)CC[C@@]4(C)[C@]3(C)CC[C@@H]12`, the growth in assay [1] was 63.9%; in assay [2] it was 81.8%; in assay [3] it was 59.9%; in assay [4], 35.2%; in assay [5], 33.7%; in assay [6], 37.8%. The growth is 40.8% in assay [7], 65.7% in assay [8] and 47.2% in assay [9].
`CCCSc1nc(NC2CC2)c(C#N)c(-c2ccc(OC)cc2)n1`: the growth in assay [1] was 88.8%; in [2] it was 88.1%; in assay [3] it was 106%; in assay [4], 105%; in assay [5] it was 103%; in assay [6], 74.1%. Moreover, the growth in [7] is 115%; in assay [8] it was 107%; in assay [9], 139%.
As for `CN(C)c1nc(NCCNS(=O)(=O)c2ccc(C(=O)/C=C/c3ccccc3)cc2)nc(Nc2ccc(F)cc2)n1`, the growth in assay [1] is 25.6%; in assay [2], 24.9%; in assay [3], 4.21% (active); in assay [4], -4.39% (active); in assay [5], -82.8% (active); in assay [6], -53% (active). The figures for the growth in assay [7], in [8] and in [9] were -75.7% (active), -78.4% (active) and 1.47% (active), respectively.
In the case of `COc1ccc(NC(=O)Cn2c(/C=C/c3ccc(N(C)C)cc3)nc3ccccc3c2=O)cc1`, the growth in [1] is 44.2%; in assay [2], -9.99% (active); in [3], 54.3%; in assay [4], 48%; in assay [5], 21.5%; in [6], 28.6%. For the same compound, the growth in [7] is 63%; in assay [8], 50.5%; in assay [9] it was -25.4% (active).
Take `Nc1nc(Nc2ccccc2)nn1Cc1c(Cl)cccc1Cl`: the growth in assay [1] was 15%; in assay [2], 23.6%; in assay [3], 48.4%; in assay [4], 56.3%; in [5], 16%; in assay [6], 22.4%. Further, the growth in assay [7] is 15.2%; in [8] it was 13%; in assay [9] it was 5.3% (active).
With `COc1ccc(-c2cc(-c3cc(C(=O)c4ccc(Br)cc4)n4ccc(C)cc34)nc(N)c2C#N)cc1`, the growth in assay [1] was 82.8%; in assay [2], 104%; in assay [3], 92.7%; in [4] it was 92.3%; in [5] it was 79.1%; in [6], 73.8%. Further, the growth in assay [7] is 103%; in assay [8] it was 82.1%; in assay [9] it was 24.3%.
Turning to `CC(=O)OC[C@@]1(C)C2CC[C@]3(C)C(CC=C4C5CC(C)(C)CC[C@]5(C(=O)Nc5ccccc5)CC[C@]43C)[C@@]2(C)C[C@@H](OC(C)=O)[C@@H]1OC(C)=O` (some centres not stated), the growth in assay [1] is 15.3%; in assay [2], 47.7%; in [3] it was 45.7%; in [4], 36.3%; in assay [5], 24.4%; in [6], 25.4%. The growth in assay [7] is 42.3%; in assay [8], 49%; in [9], -4.16% (active).
Regarding `O=C(CSc1nnc(-c2c[nH]c3ccccc23)n1-c1ccccc1)Nc1ccc(C(=O)/C=C/c2ccc(Br)cc2)cc1`, the growth is 57.9% in assay [1]; 87.4% in [2]; 85.8% in assay [3]; 97.6% in assay [4]; 25.3% in assay [5]; -32.4% (active) in assay [6]. The growth in assay [7] was 94.4%; in assay [8], 72%; in assay [9] it was 71.1%.
Consider `O=C(Nc1nc2ccc([N+](=O)[O-])cc2s1)Nc1ccccc1I`, for which the growth was -16.7% (active) in [1]; -18.9% (active) in assay [2]; -7.59% (active) in assay [3]; 7.65% (active) in assay [4]; -13.9% (active) in assay [5]; -18.8% (active) in assay [6]. The values for the growth in assay [7], in assay [8] and in [9] were 4.48% (active), 2.86% (active) and -25.8% (active), respectively.
Consider `CN1CCN(Cc2ccc(C(=O)Nc3cccc(Nc4ccc5c(O)cccc5n4)c3)cc2C(F)(F)F)CC1`, for which the growth is -36.8% (active) in assay [1]; -58.4% (active) in assay [2]; -91.6% (active) in assay [3]; -84% (active) in assay [4]; -67.1% (active) in [5]; -43.9% (active) in assay [6]. Moreover, the results for the growth in assay [7], in [8] and in [9] were -93.2% (active), -76.7% (active) and -92.7% (active), respectively.
